Screening data deposited in PubChem BioAssay by The Scripps Research Institute Molecular Screening Center.
Hits are enriched below; roughly 1.3% of the tested compounds scored in any of these assays.
Fam108B inh: mouse Fam108B serine hydrolase inhibitors, primary screen, counter-screen for RBBP9 inhibitor project, biochemical, fluorescence polarization; inhibition, % at 9.51 µM; AID 1947, 2009; recombinant Fam108B, FP-Rh probe fluorescence polarization; 300,000 compounds, 0.33% hits;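 active = inhibition above the screen mean inhibition plus 3 SD, computed separately per campaign, cut at about 18% in these data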;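 note: inhibitors lower polarization as less probe binds the enzyme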
LYPLA1 counter: LYPLA1 inhibitors, primary screen, counter-screen for PME1 inhibitor project, biochemical, fluorescence polarization, FP-Rh probe ABPP. recombinant LYPLA1. inhibition, % at 5.9 µM. 320,000 compounds, 0.16% hits. AID 2174, 2009;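 active = inhibition above the mean of all tested compounds plus 3 SD, set per campaign, cut at about 14% in these data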;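 note: inhibitors block serine hydrolase probe labeling of LYPLA1 so polarization falls; 0% = enzyme with DMSO and 100% = wells lacking LYPLA1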
Target sequence (O75608 whole entry, looked up): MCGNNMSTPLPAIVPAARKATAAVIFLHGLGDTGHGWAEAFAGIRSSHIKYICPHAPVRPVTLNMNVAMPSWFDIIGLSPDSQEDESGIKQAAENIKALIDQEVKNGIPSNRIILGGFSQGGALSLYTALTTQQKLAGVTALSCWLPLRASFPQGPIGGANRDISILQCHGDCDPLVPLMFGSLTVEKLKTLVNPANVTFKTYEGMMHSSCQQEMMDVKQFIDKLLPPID
PME-1 inh: PME-1 inhibitors via competitive probe labeling, primary screen, biochemical, fluorescence polarization, FP-Rh probe, HTS. Protein phosphatase methylesterase 1 (Homo sapiens), Q9Y570. recombinant PME-1. inhibition, % at 5.9 µM. 320,000 compounds, 0.53% hits;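 active = inhibition above the campaign mean of all compounds plus 3 SD, cut at about 26% in these data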;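 note: competitive labeling of PME-1 active site by serine hydrolase directed probe; 0% = PME-1 with DMSO and 100% = wells lacking PME-1 enzyme; inhibitors block probe labeling so polarization falls and inhibition rises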
Target sequence (Q9Y570 whole entry, looked up): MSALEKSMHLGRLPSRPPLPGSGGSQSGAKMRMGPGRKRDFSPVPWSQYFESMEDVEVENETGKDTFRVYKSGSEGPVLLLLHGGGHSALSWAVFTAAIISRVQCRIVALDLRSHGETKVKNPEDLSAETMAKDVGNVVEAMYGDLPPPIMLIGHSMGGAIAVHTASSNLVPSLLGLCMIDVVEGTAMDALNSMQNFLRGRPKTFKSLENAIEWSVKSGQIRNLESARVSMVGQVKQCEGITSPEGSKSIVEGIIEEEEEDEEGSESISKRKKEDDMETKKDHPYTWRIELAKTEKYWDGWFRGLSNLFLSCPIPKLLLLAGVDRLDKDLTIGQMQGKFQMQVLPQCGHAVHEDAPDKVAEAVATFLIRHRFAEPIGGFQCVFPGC
PREPL inhibitor: PREPL enzyme inhibitors, primary screen, biochemical, fluorescence polarization; recombinant PREPL, fluorescence polarization activity-based probe; inhibition, % at 5.96 µM; 320,000 compounds, 0.68% hits; Prolyl endopeptidase-like (Homo sapiens), Q4J6C6; in the data active = inhibition above about 43%;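 note: 0% = enzyme with DMSO and 100% = wells lacking enzyme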
LYPLA2 counter: LYPLA2 inhibitors, primary screen, counter-screen for PME1 inhibitor project, biochemical, fluorescence polarization, FP-Rh probe ABPP; recombinant LYPLA2; inhibition, % at 5.9 µM; 320,000 compounds, 0.38% hits; AID 2177, 2009;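 active = inhibition above the screen-wide mean plus 3 SD, limit set per campaign, cut at about 26% in these data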;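 note: 0% = LYPLA2 with DMSO and 100% = wells lacking LYPLA2 enzyme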
The depositor's hits bear a star; / = no result given.

SMILES	Fam108B inh	LYPLA1 counter	PME-1 inh	PREPL inhibitor	LYPLA2 counter
Nc1ccc(Br)c2c1C(=O)c1ccccc1C2=O	1.1	3.9	26.3*	19.1	2.7
Cc1onc(-c2c(F)cccc2Cl)c1C(=O)N(C)C1CCCCC1	-1.9	-2.9	2.1	1.4	2.2
O=C1NC(Cc2ccc(O)cc2)c2nc3ccc(Cl)cc3c(=O)n2-c2ccc(Cl)cc21 (centres undefined)	/	/	/	1.8	/
CC(C)c1ccccc1NC(=O)C1CC(=O)N(C2CCCC2)C1 (centres undefined)	-1.9	0.3	0.9	1.4	1.6
O=C(N/N=C/c1c[nH]c2ccccc12)c1ccc([N+](=O)[O-])cc1Cl	14.7	2.2	26.4*	20.1	6.5
CCCCN(CCCC)CCNC(=O)c1cn(CC)c2ccc(S(=O)(=O)N3CCc4ccccc4C3)cc2c1=O	7.1	-1.7	58.7*	11.8	2.9
NC1=C(Br)C(=O)c2ccccc2C1=O	5.3	1.0	7.5	15.9	1.7
N#C/C(=C\c1ccc(O)c(O)c1)C(=O)Nc1cccc2ncccc12	13.4	-14.5	28.5*	29.0	-8.6
Cc1c(Cl)cccc1Nc1nc(N)nc(CSc2nc3ccccc3s2)n1	-10.3	0.5	33.2*	-25.8	-12.8
O=C(/C=C\c1ccccc1[N+](=O)[O-])Nc1ccccc1	4.1	-1.2	5.6	9.5	1.7
N#Cc1c(N)n(CCOC(=O)c2cccc(Br)c2)c2nc3ccccc3nc12	3.4	-0.8	7.5	-7.1	-4.3
COc1ccc(OC)c(N2C(=O)CC(Cc3ccc(C)cc3)C2=O)c1 (centres undefined)	-1.2	-4.8	31.5*	11.4	2.0
CCN1CCN(c2cc(C)c3cc(NC(=O)CCC(=O)N4CCN(c5ccccc5OC)CC4)ccc3n2)CC1	1.1	-2.1	-0.1	6.1	1.0
c1cc2c3c(cccc3c1)NC1(CCCCCC1)N2	3.1	-6.3	1.8	52.1*	-3.0
N#C/C(=C/c1ccc(N2CCCC2)c([N+](=O)[O-])c1)c1nc2ccccc2[nH]1	3.8	2.6	28.9*	14.5	7.0
Cc1ccc2c(=O)c(C(=O)NCc3cccs3)c[nH]c2c1	-1.9	0.7	-1.8	73.8*	5.1
O=C(c1ccc(F)cc1)N1CCC(C(=O)N2CCN(c3ncccn3)CC2)CC1	/	/	/	9.7	/
CC1=NN(c2ccccc2)C(=O)/C1=C/c1cccs1	-2.5	0.5	0.4	3.0	4.3
O=C(O)c1cccc(-n2c(/C=C/c3ccc([N+](=O)[O-])cc3)nc3ccccc3c2=O)c1	0.7	3.5	30.2*	7.0	9.9
CCc1ccc(-c2cc(C(=O)N/N=C/c3c[nH]c4ccccc34)[nH]n2)cc1	1.7	-19.2	39.6*	37.7	-23.1
Cc1cc(C(=O)CN2CCN(CC(=O)Nc3cccc(F)c3)CC2)c(C)n1C1CC1	/	1.8	-0.3	13.4	-3.2
CN(CC(=O)Nc1ccccc1C(=O)NC1CC1)Cc1ccc(N(C)C)cc1	/	1.9	-1.9	18.8	3.0
CC1=Nc2ccccc2/C1=C/c1nc(-c2ccc(C)s2)oc1O	4.3	-0.1	2.7	22.9	1.5
O=C(NCCCl)Nc1cccnc1Cl	-2.2	-0.1	-3.8	-3.5	0.2
Cc1[nH]c2c(C)cccc2c1CC(=O)O	2.0	-1.4	0.6	-5.3	-7.8
SMILES	Fam108B inh	LYPLA1 counter	PME-1 inh	PREPL inhibitor	LYPLA2 counter
CCOC(=O)c1c(C)[nH]c(C)c1S(=O)(=O)N(C)CC(=O)Nc1cc(C)ccc1OC	4.1	-2.6	26.4*	2.5	2.1
O=C(C1CCN(S(=O)(=O)c2cccc3cccnc23)CC1)N1CCCCC1	0.9	-1.5	2.9	0.2	-0.4
CCOc1cc(/C=C(/C#N)c2nc3ccccc3[nH]2)ccc1OCc1ccc(C(=O)O)o1	-7.2	-3.8	-7.7	59.5*	-7.9
CC(CCc1ccccc1)NCc1cccc2ccccc12 (centres undefined)	1.6	0.9	2.4	-28.7	-1.4
CCn1c(O)c(N=NC(=O)c2ccc(CSc3nncn3C)cc2)c2ccccc21	3.5	0.2	1.9	11.6	-0.8
CC(C)(C)n1nnnc1C(c1cccs1)N(Cc1cccnc1)Cc1ccco1 (centres undefined)	-1.2	-3.2	30.4*	6.4	0.7
CN(C)S(=O)(=O)c1cccc(COc2ncnc3c(Cl)cc(Cl)cc23)c1	0.9	-3.2	5.7	-5.7	3.3
O=[N+]([O-])c1cccc(-c2nc(-c3ccccc3)c(-c3cccs3)[nH]2)c1	-2.3	2.1	2.4	-9.6	1.4
N#C/C(=N\Nc1ccc(S(=O)(=O)N2CCOCC2)cc1)C(N)=S	3.5	-0.6	5.9	0.3	1.6
C/C(=N/Nc1ccnc2cc(Cl)ccc12)c1ccc(N)cc1	6.1	-6.4	35.8*	37.5	-8.9
Cc1cc(N(C)C)ccc1N=Nc1ccc2ncccc2c1	11.1	6.5	31.6*	25.9	12.2
COc1ccc(N/C=C2\CCc3ccccc3C2=O)cc1	3.0	1.5	21.2	23.2	2.9
CCC(CC(C)(C)O)C(=O)NNC(=S)Nc1ccccc1 (centres undefined)	-3.1	1.8	2.8	13.7	5.4
Cc1ncc(CO)c(/C=N/NC(=S)Nc2ccc(Cl)c(Cl)c2)c1O	16.1	-7.0	27.4*	25.1	-0.4
O=c1[nH][nH]c2cc(=O)n(-c3cccc(C(F)(F)F)c3)nc12	5.0	1.9	37.4*	7.4	2.3
O=C(NN1CCN(Cc2ccccc2Cl)CC1)c1ccc(Br)cc1	1.7	2.0	16.4	-3.1	4.8
O=S(=O)(Nc1nc(-c2sccc2Cl)cs1)c1cc(Cl)ccc1Cl	28.6*	-2.0	13.2	1.2	-4.7
CCOc1cc(/C=C(/C#N)c2ccc(F)cc2)ccc1OCc1ccc(C(=O)O)o1	-1.5	-1.0	-11.7	7.4	-1.7
COc1cc([C@@H]2Oc3cc(C4Oc5cc(O)cc(O)c5C(=O)[C@H]4O)ccc3O[C@H]2CO)ccc1O (some centres undefined)	8.1	-2.6	-0.8	12.2	50.1*
Cc1cccc(/N=C/c2sc3ccccc3c2O)n1	-12.8	-26.7	-48.3	4.7	-47.0
CCOC(=O)c1sc(Nc2nc3cc4c(cc3s2)OCO4)cc1C	4.3	-11.5	60.9*	24.2	-0.3
O=C(NC(=S)Nc1ccc(N2CCOCC2)cc1)c1ccco1	-0.5	2.3	1.6	4.0	13.1
O=C1[C@@H]2Cc3c([nH]c4ccccc34)CN2C(=O)CN1CCCO	1.4	-15.2	-0.2	6.4	1.2
C/C(=N\NC(=O)c1ccc(Br)cc1)C1C(=O)c2ccccc2C1=O	15.8	18.2*	9.9	5.2	1.5
CC1=NN(c2ccccc2)C(=O)C1N=Nc1cccc(O)c1 (centres undefined)	7.6	0.5	28.2*	10.9	7.3
